Compound activity deposited in PubChem BioAssay by National Center for Advancing Translational Sciences (NCATS).
The sample as a whole holds a higher share of hits than the screen did.
N370S GC mod – N370S glucocerebrosidase modulation, Gaucher chaperone candidate. P04062. N370S GC spleen homogenate, 4MU-glucoside fluorescence. Potency, µM (top dose mostly 59.4 µM), inactives show top-dose activity change, negative = inhibition, usual class: inhibitors. 330,000 compounds, 0.092% hits. AID 2101;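 further: potency means the concentration at half of the fitted maximal effect; 0% = full enzyme activity and -100% = no enzyme basal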
ClpP mod – qHTS Assay for Activators of ClpP; 340,000 compounds, 1.9% hits; Potency, µM (highest dose often 57.5 µM), for inactives: top-dose activity change, negative = active; purified B. subtilis ClpP, FRET peptide cleavage, 20 min; ATP-dependent Clp protease proteolytic subunit (Bacillus subtilis (strain 168)), P80244; AID 651965, 2013; active means well fitted falling curve with a large enough effect; inconclusive means small, poorly fitted or top-dose-only effect; inactive means no such curve, though single readings can be large or run the other way; further: potency means the concentration at half of the fitted maximal effect; the source files actives as falling curves though it sought activators and does not explain the sign; nearly all actives have a fitted effect of over 65% in size
Target sequence (P80244 whole entry, looked up): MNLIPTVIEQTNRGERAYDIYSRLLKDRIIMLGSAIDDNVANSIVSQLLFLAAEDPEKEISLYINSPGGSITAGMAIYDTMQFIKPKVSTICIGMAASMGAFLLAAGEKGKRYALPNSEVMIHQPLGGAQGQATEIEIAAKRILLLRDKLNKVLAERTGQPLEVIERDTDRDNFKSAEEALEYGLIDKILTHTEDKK
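ClpP 10 microg/mL final, pH 8 Tris/KCl buffer with BSA, glycerol, Tween-20; compound pinned in; FRET-FV substrate; RT 20 min; Ex320/Em430; ΔFRET vs ADEP 5.8 microM, DMSO, no enzyme.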
Apoferritin bind – candidate novel general anesthetic via apoferritin binding. 350,000 compounds, 0.074% hits. AID 485281. apoferritin/1-aminoanthracene competitive binding, fluorescence. P02791. Potency, µM (series often up to 77.5 µM), for the others: at the top dose activity change, negative = displacement, usual class: inhibitors; further: potency means the concentration at half of the fitted maximal effect; on the % scale 0 is the no-effect control and ±100 the full control effect; nearly all actives have a fitted effect of over 20% in size
Target sequence (P02791 2-175 limits assumed): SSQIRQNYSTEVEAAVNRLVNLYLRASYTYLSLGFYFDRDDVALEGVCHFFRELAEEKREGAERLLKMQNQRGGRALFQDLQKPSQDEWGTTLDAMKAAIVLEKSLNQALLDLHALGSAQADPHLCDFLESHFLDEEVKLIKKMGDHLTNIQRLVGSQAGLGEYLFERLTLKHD
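In PBS, apoferritin at 10 uM is loaded with 1-AMA from a 50% saturated solution. After 10 min of compound exposure at ambient temperature, reduced 535 nm fluorescence indicates probe displacement.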
GRP78 ERSR act – induces the endoplasmic reticulum stress response in human glioma cells. U87-MG GRP78 promoter luciferase reporter, 16 h. Potency, µM, inactives show at the top dose activation, most hits filed as activators. 420,000 compounds, 0.02% hits. AID 602332; further: potency means the concentration at half of the fitted maximal effect; series mostly up to about 76 µM; % of control where 0% means no effect; nearly all actives have a fitted effect of over 35% in size
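Stably transfected U87-MG glioma cells carrying a GRP78-based luciferase sensor; 16 h compound incubation. Luminescence end-point read 10 min after Bright-Glo addition at room temperature.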
CBFb-RUNX1 inh – CBF-beta/RUNX1 interaction disruption; AlphaScreen CBFb-His/RUNX1-biotin binding, biochemical; Q01196+Q13951; Potency, µM (top dose mostly 59.8 µM), without a hit: top-dose activity, negative = inhibition, hits mostly inhibitors; AID 1477; 230,000 tested, under 10 active; further: % of control where 0% means no effect
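AlphaScreen proximity signal reports loss of binding between His-tagged CBF-beta and biotin-labelled RUNX1, each at 30 nM. Proteins are pre-associated for 20 minutes, compounds added for 15 minutes, then beads for 90 minutes, all at ambient temperature.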
Integrin act MD – integrin-mediated muscular dystrophy alleviation activation. Potency, µM (titrated, usually from 38.3 µM), without a hit: at the top dose activation, usual class: activators. 350,000 compounds, 0.064% hits. alpha7betagal myoblasts, beta-gal FDG fluorescence, 48 h;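 further: potency means the concentration at half of the fitted maximal effect; 100% = response of the positive control SU9516; nearly all actives have a fitted effect of over 60% in size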
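alpha7betagal+/- myoblasts (passage 13, 250/well) treated 48 h at 37C with compounds at 1:260 dilution of DMSO stock. Lysed, then beta-galactosidase activity read as FDG fluorescence (ex 480/em 540) after 30 min, with pre-read for autofluorescence.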
* hit, by the source's call. Unless noted, the call rests on the fitted dose curve; in most records, active means well fitted curve in the direction sought with a large enough effect; inconclusive means small, poorly fitted or top-dose-only effect, or another doubt; inactive means no such curve, though single readings can be large; an effect the other way counts as inactive or inconclusive.

For CCN(CCCNC(=O)c1cc2c(=O)[nH]c3ccc(C)cc3c2s1)Cc1ccccc1 the results were ClpP mod 14µM*, Apoferritin bind -9% and GRP78 ERSR act -9%.
For COC(=O)C1[C@H]2SC(C)(C)C(C(=O)OC)N2C(=O)N1Cc1ccccc1 (stereo partly drawn) the results were ClpP mod 0% and GRP78 ERSR act -5%.
For CCC(=O)Nc1ccc(-c2cc3ccccc3oc2=O)cc1 the results were N370S GC mod 8%, Apoferritin bind -6%, GRP78 ERSR act 3%, CBFb-RUNX1 inh 8% and Integrin act MD 13%.
`CCC1CN(CC(=O)NC(C)CO)Cc2cc(OC)ccc2O1` (stereo not drawn) gave GRP78 ERSR act -6%.
Screening Cc1cccc(C)c1OC(=O)CSc1nnc(-c2ccc3c(c2)OCO3)o1 returned ClpP mod 25µM*, Apoferritin bind -15% and GRP78 ERSR act -5%.
CN(C)CC(C)(O)c1ccc2c(c1)CN(Cc1cnn(-c3ccccc3)c1)CCO2 (stereo not drawn) was read as GRP78 ERSR act -3%.
Screening CCOC(=O)c1c(NC(=O)Nc2ccccc2)sc(C)c1C returned N370S GC mod -10%, ClpP mod 20µM*, Apoferritin bind -4%, GRP78 ERSR act -3%, CBFb-RUNX1 inh 2% and Integrin act MD inconclusive.
`CCCn1cc(S(=O)(=O)c2ccc(OC)cc2)c(=O)c2cc(F)c(N3CCCC(C)C3)cc21` (stereo not drawn) gave ClpP mod 20µM*, Apoferritin bind -4% and GRP78 ERSR act -4%.
Cc1ccccc1Nc1nnc(SCC(=O)Nc2ccccc2[N+](=O)[O-])s1 was read as N370S GC mod 26%, ClpP mod 32µM*, Apoferritin bind -7%, GRP78 ERSR act -3%, CBFb-RUNX1 inh 2% and Integrin act MD -16%.
For COC(=O)c1cccc(NC(=O)c2cccnc2)c1 the results were N370S GC mod -1%, ClpP mod 14µM*, Apoferritin bind -4%, GRP78 ERSR act -1%, CBFb-RUNX1 inh 1% and Integrin act MD 10%.
For CN(C)CC#CCCCCCCC#CCN(C)C the results were N370S GC mod -5%, Apoferritin bind -2% and CBFb-RUNX1 inh 2%.
Screening CN(C(=O)COC(=O)c1ccccc1OCC(=O)Nc1ccc(Br)cc1)c1ccccc1 returned ClpP mod -6%.
Screening COc1ccc(CCNC(=O)c2ccc3c(c2)c(C)c(C)n3Cc2ccc(F)cc2)c(OC)c1OC returned ClpP mod 25µM*, Apoferritin bind 62% and GRP78 ERSR act -1%.
`Cc1cccc(NC(=O)c2cc(-c3ccc(C)s3)nc3ccccc23)n1` gave N370S GC mod 14%, ClpP mod 16µM*, Apoferritin bind 53%, GRP78 ERSR act 4%, CBFb-RUNX1 inh inconclusive and Integrin act MD 0%.
O=C(O)c1ccccc1-c1nc(-c2ccccc2)c(-c2ccccc2)[nH]1 was read as N370S GC mod 6%, Apoferritin bind -4%, GRP78 ERSR act -3%, CBFb-RUNX1 inh -5% and Integrin act MD 10%.
CCC(C)(C)n1nnnc1CN(Cc1ccc(Cl)cc1)Cc1ccco1 was read as N370S GC mod 7%, ClpP mod -1%, Apoferritin bind 11%, GRP78 ERSR act -4%, CBFb-RUNX1 inh 18% and Integrin act MD 0%.
`CC(CNC(=O)COC(=O)c1cccs1)c1ccccc1` (stereo not drawn) gave ClpP mod -2%, GRP78 ERSR act -3% and Integrin act MD 16%.
